In PubChem BioAssay AID651742 (Broad Institute, 2012):
Screen size: about 5,600 compounds; about 780 (14%) were called active. About 3% were inconclusive and are not listed.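 Rule for the calls: active = mean signal decrease across replicates above about 35% based on untreated-well scatter, with enough replicates individually passing (limit read from the data); inconclusive = no rule stated though some were filed; inactive = the rest.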 Only a sample is shown.

assay: NIH3T3 cell viability loss – cherry-pick, single point, cytotoxicity control for T. cruzi proliferation inhibitor project, confirmation (AID 651742); conditions: NIH/3T3 viability, CellTiter-Glo ATP luminescence, 90 h; at 8.35 µM; hits give high values;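 note: 0% = median of neutral control wells and 100% = median of positive control wells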

Structure (SMILES)	cytotoxicity (signal decrease)
COc1ccccc1C#Cc1ccc([C@@H]2[C@H](CO)N3CCCCN(C(=O)C4CCCC4)C[C@@H]23)cc1	53.5% (active)
O=C(C[C@@H]1C[C@@H]2c3cc(NC(=O)c4ccc5c(c4)OCO5)ccc3O[C@@H]2[C@@H](CO)O1)NCc1ccc(Cl)cc1	-20.7% (inactive)
C[C@@H]1CN([C@H](C)CO)S(=O)(=O)c2ccc(C#CC3CCCC3)cc2O[C@@H]1CN(C)Cc1cccnc1	48.5% (active)
CCC(=O)N1CCCCN2[C@H](C1)[C@@H](c1ccc(/C=C/c3ccccc3)cc1)[C@@H]2CO	38.9% (active)
Cc1ccc(-c2ccc([C@H]3[C@H](CO)N4CCCCN(Cc5cncnc5)C[C@@H]34)cc2)cc1	20% (inactive)
CCC(=O)N(C)C[C@@H]1Oc2cc(C#CCN(C)C)ccc2S(=O)(=O)N([C@H](C)CO)C[C@H]1C	-1.94% (inactive)
C[C@H]1CN([C@@H](C)CO)S(=O)(=O)c2ccc(C#CCN(C)C)cc2O[C@@H]1CN(C)Cc1ccc(F)cc1	48.1% (active)
O=S(=O)(Cc1ccccc1)N1CCCCN2[C@@H](CO)[C@H](c3ccc(-c4ccccc4)cc3)[C@@H]2C1	41.5% (active)
O=C(c1cccc(F)c1)N1CC[C@@H]2[C@@H](CO)Nc3ccc(C#Cc4cccc(F)c4)cc3[C@@H]21	27.7% (inactive)
C[C@@H]1CN([C@H](C)CO)C(=O)Cc2cc(NC(=O)Cc3ccccc3)ccc2O[C@H]1CN(C)Cc1ccc(Oc2ccccc2)cc1	1.79% (inactive)
CC(=O)N1[C@H](CNC(=O)C2CC2)[C@@H](c2ccc(-c3cccc(F)c3)cc2)[C@@H]1CO	3.63% (inactive)
OC[C@@H]1[C@H](c2ccc(C#CC3(O)CCCC3)cc2)[C@H]2CN(Cc3cncnc3)CCCCN12	13.7% (inactive)
C[C@H](CO)N1C[C@H](C)[C@H](CN(C)Cc2ccc(C(F)(F)F)cc2)OCCCC[C@H](C)Oc2ccc(NS(=O)(=O)c3ccc(Cl)cc3)cc2C1=O	98.8% (active)
CC(C)CC#Cc1ccc2c(c1)O[C@H](CN(C)Cc1ccccc1F)[C@@H](C)CN([C@@H](C)CO)S2(=O)=O	-3.93% (inactive)
O=C(c1cnccn1)N1CC[C@@H]2[C@H](CO)Nc3ccc(-c4cccc(F)c4)cc3[C@@H]21	32.9% (inactive)
COCC#Cc1ccc([C@@H]2[C@H](CO)N3CCCCN(C(=O)CN(C)C)C[C@@H]23)cc1	-18.1% (inactive)
OC[C@@H]1[C@H](c2ccc(C#Cc3ccccc3)cc2)[C@@H]2CN(Cc3cncnc3)CCCCN12	41.5% (active)
C[C@@H]1CN([C@H](C)CO)C(=O)c2cccc(NC(=O)c3cnccn3)c2O[C@@H]1CN(C)Cc1ccc(C(=O)Nc2ccccc2N)cc1	32.5% (inactive)
C[C@@H]1CN([C@@H](C)CO)C(=O)c2cc(C#Cc3ccccc3)cnc2O[C@H]1CN(C)C(=O)c1ccccn1	15.5% (inactive)
C[C@H]1CCCCO[C@@H](CN(C)S(=O)(=O)c2cccs2)[C@@H](C)CN([C@@H](C)CO)C(=O)c2cc(NS(=O)(=O)c3ccc(Cl)cc3)ccc2O1	5.91% (inactive)

Structure (SMILES)	cytotoxicity (signal decrease)
C[C@@H]1CCCCO[C@H](CN(C)S(=O)(=O)c2ccc(F)cc2)[C@H](C)CN([C@@H](C)CO)C(=O)c2cc(NS(=O)(=O)c3ccccc3)ccc2O1	-7.76% (inactive)
C[C@@H]1CN([C@@H](C)CO)C(=O)c2cc(NC(=O)Nc3cccc4ccccc34)ccc2O[C@H]1CN(C)Cc1ccc(Cl)c(Cl)c1	35.5% (active)
C[C@@H]1CCCCO[C@H](CN(C)C(=O)Nc2cccc3ccccc23)[C@H](C)CN([C@H](C)CO)C(=O)c2cc(NS(=O)(=O)c3cccs3)ccc2O1	2.6% (inactive)
C[C@@H]1CN([C@H](C)CO)C(=O)c2cc(NS(=O)(=O)c3cccs3)ccc2O[C@@H](C)CCCCO[C@H]1CN(C)Cc1ccc(C(F)(F)F)cc1	5.21% (inactive)
C[C@H](CO)N1C[C@H](C)[C@@H](CN(C)Cc2ccc(C(F)(F)F)cc2)OCCCC[C@H](C)Oc2ccc(NC(=O)C3CCCCC3)cc2C1=O	27.4% (inactive)
C[C@H]1CN([C@@H](C)CO)C(=O)c2cccc(NS(=O)(=O)c3cn(C)cn3)c2O[C@@H]1CN(C)CC1CCCCC1	-8.55% (inactive)
C[C@@H]1CCCCO[C@H](CN(C)C(=O)NC2CCCCC2)[C@H](C)CN([C@H](C)CO)C(=O)c2cc(NS(=O)(=O)c3ccc(Cl)cc3)ccc2O1	-21.2% (inactive)
C[C@@H]1CN([C@@H](C)CO)C(=O)c2cc(NC(=O)Nc3cccc4ccccc34)ccc2O[C@H]1CN(C)Cc1ccc(Oc2ccccc2)cc1	18.9% (inactive)
CCC(=O)N1CC[C@@H]2[C@@H](CO)N(C)c3ccc(-c4ccc(F)cc4)cc3[C@@H]21	-22.3% (inactive)
CCc1cnc(N2[C@H](C#N)[C@H](c3ccc(C4=CCCC4)cc3)[C@@H]2CO)s1	9.56% (inactive)
C[C@H](CO)N1C[C@H](C)[C@@H](CN(C)S(=O)(=O)c2ccccc2F)Oc2ncc(C#Cc3ccccc3F)cc2C1=O	48% (active)
CN(C)CC#Cc1ccc([C@H]2[C@H]3CN(S(=O)(=O)c4ccccc4F)CCCCN3[C@H]2CO)cc1	20.2% (inactive)
CC(=O)N(C)C[C@@H]1[C@@H](c2ccc(-c3ccccc3F)cc2)[C@@H](CO)N1C(C)=O	0.445% (inactive)
N#Cc1ccc(-c2ccc3c(c2)[C@@H]2[C@@H](CCN2C(=O)Cc2ccncc2)[C@@H](CO)N3)cc1	8.03% (inactive)
Cc1ccc(S(=O)(=O)Nc2ccc3c(c2)C(=O)N([C@H](C)CO)C[C@H](C)[C@H](CN(C)C(=O)Nc2ccc(F)cc2)OCCCC[C@H](C)O3)cc1	-4.04% (inactive)
Cc1ccc(S(=O)(=O)N2C[C@@H](O)COC[C@@H]3O[C@H](CC(=O)NCc4ccc(Cl)c(Cl)c4)CC[C@H]32)cc1	3.54% (inactive)
C[C@H]1CN([C@@H](C)CO)C(=O)CCCn2cc(nn2)CO[C@H]1CN(C)C(=O)c1ccccc1	10.9% (inactive)
COc1ccc(S(=O)(=O)Nc2ccc3c(c2)C(=O)N([C@@H](C)CO)C[C@H](C)[C@H](CN(C)Cc2ccc(C(F)(F)F)cc2)O3)cc1	3.37% (inactive)
O=C(Nc1cccc(F)c1)N1CCCCN2[C@H](CO)[C@H](c3ccc(C#CC4CC4)cc3)[C@@H]2C1	35.2% (active)
C[C@@H]1CN([C@H](C)CO)S(=O)(=O)c2ccc(-c3cccc(F)c3)cc2O[C@H]1CN(C)S(=O)(=O)c1ccc(F)cc1	54.4% (active)

Structure (SMILES)	cytotoxicity (signal decrease)
O=C(CN1CCOCC1)N1CCCCN2[C@@H](CO)[C@H](c3ccc(/C=C/c4ccccc4)cc3)[C@@H]2C1	32.3% (inactive)
COc1ccc(S(=O)(=O)N2CCCCN3[C@H](C2)[C@H](c2ccc(C#CCC(C)C)cc2)[C@@H]3CO)cc1	20.8% (inactive)
COc1cccc(S(=O)(=O)N2CCCCN3[C@H](C2)[C@H](c2ccc(C#CC(C)C)cc2)[C@@H]3CO)c1	19.3% (inactive)
CC(C)(O)C#Cc1ccc([C@@H]2[C@H](CO)N3CCCCN(C(=O)c4cccc(F)c4)C[C@@H]23)cc1	-14.5% (inactive)
COc1ccc(CN(C)C[C@H]2OCCCC[C@H](C)Oc3ccc(NC(=O)Nc4ccc5c(c4)OCO5)cc3C(=O)N([C@H](C)CO)C[C@@H]2C)cc1	45.5% (active)
C[C@H]1CN([C@@H](C)CO)S(=O)(=O)c2ccc(C#CC3CCCC3)cc2O[C@H]1CN(C)C(=O)Cc1ccncc1	6.81% (inactive)
CN1c2ccc(-c3ccccc3)cc2[C@H]2[C@H](CCN2C(=O)Cc2ccccn2)[C@H]1CO	8.34% (inactive)
C[C@@H]1CN([C@@H](C)CO)C(=O)c2cc(NC(=O)Nc3ccc4c(c3)OCO4)ccc2O[C@@H]1CN(C)Cc1ccc(Oc2ccccc2)cc1	22.6% (inactive)
C[C@@H]1CN([C@@H](C)CO)C(=O)c2cc(NC(=O)Nc3cccc4ccccc34)ccc2O[C@@H](C)CCCCO[C@H]1CN(C)Cc1ccccc1	22.3% (inactive)
C[C@@H]1CN([C@@H](C)CO)S(=O)(=O)c2ccc(C#CCN(C)C)cc2O[C@H]1CN(C)C(=O)C1CC1	19.8% (inactive)
C[C@@H]1CCCCO[C@H](CN(C)C(=O)NC2CCCCC2)[C@H](C)CN([C@H](C)CO)C(=O)c2cc(NC(=O)Nc3ccc(F)cc3)ccc2O1	-12.7% (inactive)
C[C@@H]1CN([C@H](C)CO)S(=O)(=O)c2ccc(C#C[C@@H](C)O)cc2O[C@@H]1CN(C)Cc1ccc(-c2ccccc2)cc1	14.4% (inactive)
C[C@H](CO)N1C[C@H](C)[C@H](CN(C)Cc2cccnc2)Oc2cc(C#CC3CCCC3)ccc2S1(=O)=O	32% (inactive)
C[C@@H]1CN([C@@H](C)CO)S(=O)(=O)c2ccc(C#Cc3ccc(F)cc3)cc2O[C@H]1CN(C)C(=O)NC1CCCC1	8.27% (inactive)
COc1ccccc1C#Cc1ccc([C@@H]2[C@H](CO)N3CCCCN(C(=O)C4CC4)C[C@@H]23)cc1	17.7% (inactive)
CCCNC(=O)N(C)C[C@@H]1Oc2ncc(C#Cc3ccccc3F)cc2C(=O)N([C@@H](C)CO)C[C@H]1C	-5.73% (inactive)
COCCNC[C@@H]1[C@H](c2ccccc2)[C@H](CO)N1c1nc(C)c(C)s1	-17.4% (inactive)
CCCC#Cc1ccc([C@@H]2[C@@H](C#N)N(C(=O)C3CCCC3)[C@@H]2CO)cc1	14.1% (inactive)
COc1ccc(S(=O)(=O)Nc2ccc3c(c2)C(=O)N([C@H](C)CO)C[C@H](C)[C@H](CN(C)Cc2ccc(C(F)(F)F)cc2)O3)cc1	29% (inactive)
O=S(=O)(c1ccc(F)cc1)N1CCCCN2[C@H](C1)[C@H](c1ccc(C3=CCCCC3)cc1)[C@@H]2CO	12.6% (inactive)
